Test [1] concerns the target sheep Cyclooxygenase-2 (Cox2), PTGS2 (gene 443460) (UniProt P79208). Put plainly: NVS_ENZ_oCOX2: NovaScreen (NVS) Enzymatic Assay for sheep Cyclooxygenase-2 (Cox2) (AID 2283231). The essentials: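 Colorimetric absorbance read-out of COX activity, taken 0.66 hour post-dosing, using native protein from sheep placenta. Single-concentration duplicate screen (25 uM), then singleton concentration-response up to 50 uM for actives.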

The test system of test [2] is bovine Angiotensin II Receptor Type 2 (AT2), gene 407157. Put plainly: NVS_GPCR_bAT2: NovaScreen (NVS) G Protein-Coupled Receptor Assay for bovine Angiotensin II Receptor Type 2 (AT2) (AID 2283240). The gist of the method: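 Radioligand displacement on bovine cerebellar membranes, 1 hour incubation, filter-based scintillation counting; loss of signal vs DMSO. Duplicate single-point screen at 25 uM, then concentration-response to 50 uM maximum.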

The test system of test [3] is guinea pig Leukotriene B4 Receptor (LTB4), gene 100379538. Put plainly: NVS_GPCR_gLTB4: NovaScreen (NVS) G Protein-Coupled Receptor Assay for guinea pig Leukotriene B4 Receptor (LTB4) (AID 2283247). The essentials: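 Membranes from guinea pig spleen incubated 2 h with radioligand and compound; bound counts measured by filtration and scintillation. Screened first at 25 uM in duplicate, then actives titrated to a 50 uM top concentration relative to DMSO.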

In test [4] the target is sheep Cyclooxygenase-1 (Cox1), PTGS1 (gene 443551) (UniProt P05979). Put plainly: NVS_ENZ_oCOX1: NovaScreen (NVS) Enzymatic Assay for sheep Cyclooxygenase-1 (Cox1) (AID 2283239).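 Note: actives reduce cyclooxygenase activity so potencies are for inhibitors.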 The gist of the method:
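Native ovine seminal vesicle protein serves as enzyme source in this biochemical assay. Colorimetric signal is recorded 0.66 h after chemical addition, and decreases versus the DMSO control define activity.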

Test [5] has as its target bovine Dopamine Receptor (DR), Non-selective Binding, DRD1 (gene 281125) (UniProt Q95136). Put plainly: NVS_GPCR_bDR_NonSelective: NovaScreen (NVS) G Protein-Coupled Receptor Assay for bovine Dopamine Receptor (DR), Non-selective Binding (AID 2283241). The essentials: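 Filter-based radioligand binding with bovine striatal membrane, incubated 1 h; DMSO as negative baseline. Initial duplicate single-point test at 25 uM preceded concentration series for actives.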

Test [6] deals with bovine Histamine 1 Receptor (H1), gene 281231. Put plainly: NVS_GPCR_bH1: NovaScreen (NVS) G Protein-Coupled Receptor Assay for bovine Histamine 1 Receptor (H1) (AID 2283246). The gist of the method: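 Hits from a 25 uM duplicate primary screen were retested in concentration series (top 50 uM); binding measured as scintillation-counted displacement of radioligand from bovine cerebellar membranes after 1 h, normalised to DMSO.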

The test system of test [7] is guinea pig Muscarinic, Peripheral (Mperiperal) Receptor, Non-selective Binding, gene 100379235. Put plainly: NVS_GPCR_gMPeripheral_NonSelective: NovaScreen (NVS) G Protein-Coupled Receptor Assay for guinea pig Muscarinic, Peripheral (Mperiperal) Receptor, Non-selective Binding (AID 2283250). The gist of the method:
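Screened in duplicate at 25 uM, hits retested in concentration series to 50 uM max, using bladder membrane radioligand displacement from guinea pig. Filtration and scintillation counting 1 h post-dose, fitted relative to DMSO.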

In test [8] the target is human Serotonin, 5-Hydroxytryptamine Receptor 5A (5HT5A), HTR5A (gene 3361) (UniProt P47898). Put plainly: NVS_GPCR_h5HT5A: NovaScreen (NVS) G Protein-Coupled Receptor Assay for human Serotonin, 5-Hydroxytryptamine Receptor 5A (5HT5A) (AID 2283251). The essentials:
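Membranes from HEK293 cells, radioligand binding read by filtration and scintillation after 1 h. Single-concentration duplicate testing at 25 uM, then concentration-response for actives; positive-direction fitting relative to DMSO.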

For test [9], the target named is human Serotonin, 5-Hydroxytryptamine Receptor 6 (5HT6), HTR6 (gene 3362) (UniProt P50406). Put plainly: NVS_GPCR_h5HT6: NovaScreen (NVS) G Protein-Coupled Receptor Assay for human Serotonin, 5-Hydroxytryptamine Receptor 6 (5HT6) (AID 2283253). The gist of the method:
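Filter scintillation counting of radioligand displacement from HEK293-expressed 5HT6, 1 hour post-dose, with loss of signal relative to DMSO. Single 25 uM duplicates first, with concentration series for confirmation.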

In test [10] the target is human Adrenergic, Alpha 2A Receptor (Adra2A), ADRA2A (gene 150) (UniProt P08913). Put plainly: NVS_GPCR_hAdra2A: NovaScreen (NVS) G Protein-Coupled Receptor Assay for human Adrenergic, Alpha 2A Receptor (Adra2A) (AID 2283257). The essentials: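 Displacement of a specific radioligand from HT29 membrane protein was counted by filter scintillation after 1 h. Compounds were screened in duplicate at 25 uM, and actives were retested in concentration series. Fitting was positive-direction against DMSO.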

Test [11] addresses rat Constitutive Nitric Oxide Synthase (CNOS), Nos1 (gene 24598) (UniProt P29476). Put plainly: NVS_ENZ_rCNOS: NovaScreen (NVS) Enzymatic Assay for rat Constitutive Nitric Oxide Synthase (CNOS) (AID 2283236). The essentials:
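Single 25 uM duplicate screen, then concentration series to 50 uM for chemicals meeting threshold. Rat brain membrane-derived CNOS activity detected radiometrically by filtration and scintillation counting, 1 h after compound addition; DMSO as baseline.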

In test [12] the target is human Adenosine A1 Receptor (AdoRA1), ADORA1 (gene 134) (UniProt P30542). Put plainly: NVS_GPCR_hAdoRA1: NovaScreen (NVS) G Protein-Coupled Receptor Assay for human Adenosine A1 Receptor (AdoRA1) (AID 2283254). The essentials: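 Membranes from human cortical tissue were incubated with radioligand and test chemical for 1 hour, then filtered and counted. Activity was taken as signal loss relative to DMSO, screened at 25 uM in duplicate before concentration-response follow-up.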

The target in test [13] is human Serotonin, 5-Hydroxytryptamine Receptor 7 (5HT7), HTR7 (gene 3363) (UniProt P34969). Put plainly: NVS_GPCR_h5HT7: NovaScreen (NVS) G Protein-Coupled Receptor Assay for human Serotonin, 5-Hydroxytryptamine Receptor 7 (5HT7) (AID 2283255).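 Note: hits reduce specific radioligand binding relative to DMSO.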 The essentials: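 Filter-bound radioactivity counted after 1 h, with loss of specific radioligand binding fitted against DMSO. Membrane protein came from CHO cells expressing human 5HT7. Chemicals were tested first at 25 uM in duplicate, then in concentration series if active.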

Test [14] deals with human Adrenergic, Beta 1 Receptor (Adrb1), ADRB1 (gene 153) (UniProt P08588). Put plainly: NVS_GPCR_hAdrb1: NovaScreen (NVS) G Protein-Coupled Receptor Assay for human Adrenergic, Beta 1 Receptor (Adrb1) (AID 2283258). The gist of the method: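 Membranes/protein extracted from human neuroepithelioma cells, radioligand competition binding read by filtration and scintillation 2 h post-dose. Single 25 uM duplicate screen, then concentration-response follow-up; DMSO as negative control.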

Test [15] addresses Adenosine receptor A1 (Bos taurus) (UniProt P28190). Put plainly: NVS_GPCR_bAdoR_NonSelective: NovaScreen (NVS) G Protein-Coupled Receptor Assay for bovine Adenosine Receptor (AdoR), Non-selective Binding (AID 2283244). The gist of the method:
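Cell-free binding with membranes from bovine striatum: radioligand displaced by test chemical, read after 1 h by filtration and scintillation. Single-point 25 uM duplicate primary, 50 uM top concentration in follow-up curves, DMSO baseline.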

Test [16] deals with human Adenosine A2a Receptor (AdoRA2a), ADORA2A (gene 135) (UniProt P29274). Put plainly: NVS_GPCR_hAdoRA2a: NovaScreen (NVS) G Protein-Coupled Receptor Assay for human Adenosine A2a Receptor (AdoRA2a) (AID 2283256). The gist of the method:
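Compounds screened in duplicate at 25 uM, with actives followed up in concentration series, for displacement of a radioligand from HEK293-derived receptor protein. Bound counts read by filter scintillation at 1.5 hours, DMSO as baseline.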

Test [17] has as its target human Serotonin, 5-Hydroxytryptamine Receptor 2A (5HT2A), HTR2A (gene 3356) (UniProt P28223). Put plainly: NVS_GPCR_h5HT2A: NovaScreen (NVS) G Protein-Coupled Receptor Assay for human Serotonin, 5-Hydroxytryptamine Receptor 2A (5HT2A) (AID 2283249). The essentials: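 Radioligand displacement on human cortex tissue extract, counted by filtration and scintillation 1.5 h post-dosing. Initial single-concentration screen at 25 uM in duplicate, concentration series in follow-up; DMSO as baseline.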

The target of test [18] is guinea pig Leukotriene D4 Receptor (LTD4), CYSLTR1 (gene 100135514) (UniProt Q2NNR5). Put plainly: NVS_GPCR_gLTD4: NovaScreen (NVS) G Protein-Coupled Receptor Assay for guinea pig Leukotriene D4 Receptor (LTD4) (AID 2283248). The essentials: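 Guinea pig lung membrane preparation; bound radioligand measured by filter scintillation after 1 h, loss of signal versus DMSO marking displacement. Compounds tested at 25 uM in duplicate, hits retested to max 50 uM.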

Records with an inconclusive call do not appear. Calls of active or inactive are those of the source. Rule for the calls: active = hit-call score of the fitted dose curve at least 0.9, where 1 is the maximum; inconclusive = response in the unintended direction; inactive = score below 0.9.

Sequence of human Adrenergic, Beta 1 Receptor (Adrb1), ADRB1 (gene 153) (P08588 whole entry, looked up): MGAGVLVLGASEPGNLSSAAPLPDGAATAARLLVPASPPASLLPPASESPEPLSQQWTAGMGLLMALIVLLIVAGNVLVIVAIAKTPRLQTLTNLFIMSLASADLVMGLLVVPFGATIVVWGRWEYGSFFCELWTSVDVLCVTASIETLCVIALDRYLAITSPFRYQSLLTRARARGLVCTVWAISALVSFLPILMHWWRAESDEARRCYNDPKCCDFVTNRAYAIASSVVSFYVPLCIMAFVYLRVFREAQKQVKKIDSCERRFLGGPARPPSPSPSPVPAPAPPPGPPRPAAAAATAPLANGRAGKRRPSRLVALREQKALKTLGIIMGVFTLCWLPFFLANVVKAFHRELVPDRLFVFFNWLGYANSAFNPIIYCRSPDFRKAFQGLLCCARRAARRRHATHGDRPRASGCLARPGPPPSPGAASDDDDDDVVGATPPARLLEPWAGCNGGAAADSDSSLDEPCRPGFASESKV
Sequence of human Adenosine A2a Receptor (AdoRA2a), ADORA2A (gene 135) (P29274 whole entry, looked up): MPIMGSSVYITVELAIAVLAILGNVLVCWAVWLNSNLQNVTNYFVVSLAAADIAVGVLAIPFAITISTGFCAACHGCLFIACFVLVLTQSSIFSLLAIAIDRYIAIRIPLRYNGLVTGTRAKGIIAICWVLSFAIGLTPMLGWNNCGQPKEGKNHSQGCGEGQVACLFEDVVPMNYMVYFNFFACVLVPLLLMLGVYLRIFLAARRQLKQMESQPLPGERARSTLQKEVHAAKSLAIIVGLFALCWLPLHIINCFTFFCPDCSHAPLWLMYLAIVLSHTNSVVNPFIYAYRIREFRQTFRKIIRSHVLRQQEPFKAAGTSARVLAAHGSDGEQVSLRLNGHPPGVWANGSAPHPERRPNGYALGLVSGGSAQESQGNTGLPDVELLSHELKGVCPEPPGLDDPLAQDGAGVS
Sequence of bovine Dopamine Receptor (DR), Non-selective Binding, DRD1 (gene 281125) (Q95136 whole entry, looked up): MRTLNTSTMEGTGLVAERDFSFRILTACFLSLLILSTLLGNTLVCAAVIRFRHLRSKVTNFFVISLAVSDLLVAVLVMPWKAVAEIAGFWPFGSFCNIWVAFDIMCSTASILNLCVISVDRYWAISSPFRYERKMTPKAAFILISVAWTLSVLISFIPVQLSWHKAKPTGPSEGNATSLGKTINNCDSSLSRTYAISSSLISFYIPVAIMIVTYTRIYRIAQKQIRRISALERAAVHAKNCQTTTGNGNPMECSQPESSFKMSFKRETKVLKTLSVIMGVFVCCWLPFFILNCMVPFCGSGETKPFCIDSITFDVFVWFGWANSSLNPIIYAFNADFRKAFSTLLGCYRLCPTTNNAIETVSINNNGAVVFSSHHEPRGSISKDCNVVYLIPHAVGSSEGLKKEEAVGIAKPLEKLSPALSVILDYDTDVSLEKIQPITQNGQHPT
Sequence of human Serotonin, 5-Hydroxytryptamine Receptor 6 (5HT6), HTR6 (gene 3362) (P50406 whole entry, looked up): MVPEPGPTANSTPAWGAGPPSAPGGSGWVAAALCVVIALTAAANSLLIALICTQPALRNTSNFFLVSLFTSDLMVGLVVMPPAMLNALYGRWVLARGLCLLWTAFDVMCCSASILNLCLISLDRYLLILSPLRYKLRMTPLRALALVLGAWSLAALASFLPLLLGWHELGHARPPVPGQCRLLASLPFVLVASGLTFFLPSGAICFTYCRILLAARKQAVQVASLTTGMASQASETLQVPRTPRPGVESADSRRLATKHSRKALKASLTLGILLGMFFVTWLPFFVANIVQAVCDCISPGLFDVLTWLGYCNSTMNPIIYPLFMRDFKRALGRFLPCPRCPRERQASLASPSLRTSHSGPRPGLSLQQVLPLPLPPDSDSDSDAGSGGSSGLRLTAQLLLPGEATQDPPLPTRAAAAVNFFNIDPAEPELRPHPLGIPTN
Sequence of human Adenosine A1 Receptor (AdoRA1), ADORA1 (gene 134) (P30542 whole entry, looked up): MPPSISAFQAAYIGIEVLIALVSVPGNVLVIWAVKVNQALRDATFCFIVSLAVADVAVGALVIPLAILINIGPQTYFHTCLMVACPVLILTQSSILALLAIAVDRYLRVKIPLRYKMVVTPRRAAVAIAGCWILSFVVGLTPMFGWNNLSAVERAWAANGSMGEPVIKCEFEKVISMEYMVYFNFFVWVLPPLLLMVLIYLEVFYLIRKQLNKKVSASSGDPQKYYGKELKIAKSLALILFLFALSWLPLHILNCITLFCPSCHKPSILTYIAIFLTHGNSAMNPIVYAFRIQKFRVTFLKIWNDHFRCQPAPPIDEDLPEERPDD
Sequence of human Serotonin, 5-Hydroxytryptamine Receptor 2A (5HT2A), HTR2A (gene 3356) (P28223 whole entry, looked up): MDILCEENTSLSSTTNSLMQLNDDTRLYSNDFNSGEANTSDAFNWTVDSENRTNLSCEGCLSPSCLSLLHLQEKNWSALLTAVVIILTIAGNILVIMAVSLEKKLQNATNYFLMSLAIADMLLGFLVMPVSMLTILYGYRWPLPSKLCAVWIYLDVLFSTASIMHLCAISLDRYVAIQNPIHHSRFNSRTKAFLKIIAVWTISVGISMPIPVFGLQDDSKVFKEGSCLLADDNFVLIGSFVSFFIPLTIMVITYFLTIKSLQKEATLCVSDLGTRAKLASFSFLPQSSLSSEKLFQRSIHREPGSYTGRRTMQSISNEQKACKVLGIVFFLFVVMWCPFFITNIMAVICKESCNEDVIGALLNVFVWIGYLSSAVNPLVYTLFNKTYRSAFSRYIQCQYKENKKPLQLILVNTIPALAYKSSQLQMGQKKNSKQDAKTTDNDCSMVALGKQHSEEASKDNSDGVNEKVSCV
Sequence of sheep Cyclooxygenase-2 (Cox2), PTGS2 (gene 443460) (P79208 whole entry, looked up): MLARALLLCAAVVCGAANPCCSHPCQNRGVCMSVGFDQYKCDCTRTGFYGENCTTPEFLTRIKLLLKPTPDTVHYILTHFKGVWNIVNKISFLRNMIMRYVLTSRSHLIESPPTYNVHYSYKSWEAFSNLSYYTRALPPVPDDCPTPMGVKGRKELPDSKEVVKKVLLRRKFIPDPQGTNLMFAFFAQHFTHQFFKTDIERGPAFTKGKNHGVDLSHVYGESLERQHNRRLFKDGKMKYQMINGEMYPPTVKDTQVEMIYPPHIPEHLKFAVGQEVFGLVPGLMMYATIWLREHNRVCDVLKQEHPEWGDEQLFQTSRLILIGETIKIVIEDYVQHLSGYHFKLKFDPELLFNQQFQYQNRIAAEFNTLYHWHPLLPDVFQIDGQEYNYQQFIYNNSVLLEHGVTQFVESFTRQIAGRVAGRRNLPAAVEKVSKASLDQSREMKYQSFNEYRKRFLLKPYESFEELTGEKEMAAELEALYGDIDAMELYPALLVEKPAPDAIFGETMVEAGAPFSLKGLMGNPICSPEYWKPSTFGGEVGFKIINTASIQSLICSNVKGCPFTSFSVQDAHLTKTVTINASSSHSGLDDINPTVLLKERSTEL
Sequence of Adenosine receptor A1 (Bos taurus) (P28190 whole entry, looked up): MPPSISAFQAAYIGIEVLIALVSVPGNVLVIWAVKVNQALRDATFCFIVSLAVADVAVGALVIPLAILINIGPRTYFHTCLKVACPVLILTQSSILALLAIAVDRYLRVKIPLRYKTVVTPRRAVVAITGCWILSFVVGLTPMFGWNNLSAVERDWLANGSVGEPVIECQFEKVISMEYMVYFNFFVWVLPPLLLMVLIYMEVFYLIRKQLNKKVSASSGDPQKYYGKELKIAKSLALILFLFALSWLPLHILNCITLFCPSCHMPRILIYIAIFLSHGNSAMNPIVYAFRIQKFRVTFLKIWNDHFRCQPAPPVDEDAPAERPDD
Sequence of human Serotonin, 5-Hydroxytryptamine Receptor 5A (5HT5A), HTR5A (gene 3361) (P47898 whole entry, looked up): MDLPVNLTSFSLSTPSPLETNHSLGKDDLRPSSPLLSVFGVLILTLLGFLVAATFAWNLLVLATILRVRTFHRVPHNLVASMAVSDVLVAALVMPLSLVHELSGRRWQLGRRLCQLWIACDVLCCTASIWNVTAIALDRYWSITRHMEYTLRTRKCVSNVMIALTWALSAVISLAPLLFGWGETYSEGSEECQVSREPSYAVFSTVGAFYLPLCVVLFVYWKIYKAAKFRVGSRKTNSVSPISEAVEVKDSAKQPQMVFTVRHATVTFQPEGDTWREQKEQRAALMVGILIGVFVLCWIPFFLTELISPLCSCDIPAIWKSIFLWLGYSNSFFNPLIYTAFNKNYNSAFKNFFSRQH
Sequence of human Serotonin, 5-Hydroxytryptamine Receptor 7 (5HT7), HTR7 (gene 3363) (P34969 whole entry, looked up): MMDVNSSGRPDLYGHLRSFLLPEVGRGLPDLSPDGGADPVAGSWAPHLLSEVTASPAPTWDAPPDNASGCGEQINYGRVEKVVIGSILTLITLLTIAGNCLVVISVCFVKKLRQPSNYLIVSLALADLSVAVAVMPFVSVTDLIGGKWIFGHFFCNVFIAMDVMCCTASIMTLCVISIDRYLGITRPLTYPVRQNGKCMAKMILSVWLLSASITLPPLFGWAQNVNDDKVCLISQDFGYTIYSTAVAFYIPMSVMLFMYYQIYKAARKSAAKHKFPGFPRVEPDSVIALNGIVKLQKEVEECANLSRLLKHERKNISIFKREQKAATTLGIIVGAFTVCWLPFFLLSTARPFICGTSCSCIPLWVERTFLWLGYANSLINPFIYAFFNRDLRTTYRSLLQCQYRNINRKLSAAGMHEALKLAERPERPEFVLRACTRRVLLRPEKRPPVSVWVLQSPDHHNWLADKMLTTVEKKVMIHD
Sequence of human Adrenergic, Alpha 2A Receptor (Adra2A), ADRA2A (gene 150) (P08913 whole entry, looked up): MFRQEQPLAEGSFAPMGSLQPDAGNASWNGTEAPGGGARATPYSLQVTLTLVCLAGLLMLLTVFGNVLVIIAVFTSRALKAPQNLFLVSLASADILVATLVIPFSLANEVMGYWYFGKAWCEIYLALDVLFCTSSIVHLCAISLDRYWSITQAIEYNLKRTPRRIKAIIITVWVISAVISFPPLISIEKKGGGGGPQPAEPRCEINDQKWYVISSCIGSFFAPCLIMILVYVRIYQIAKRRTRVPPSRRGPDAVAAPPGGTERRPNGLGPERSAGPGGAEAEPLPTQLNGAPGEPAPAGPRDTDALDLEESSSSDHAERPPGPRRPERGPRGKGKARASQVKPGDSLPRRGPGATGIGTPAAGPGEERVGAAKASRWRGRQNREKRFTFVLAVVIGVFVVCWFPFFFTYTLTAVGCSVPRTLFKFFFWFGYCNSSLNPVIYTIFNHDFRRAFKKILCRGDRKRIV

Usually AC50 stands for the concentration at which the activity in the assay is half-maximal. For `CCc1cc(C2=C(C(=O)O)N(c3ccccc3C(F)(F)F)S(=O)(=O)c3ccccc32)cc2c1OCO2`, the concentration at half-maximal activity (AC50) in [1] is 19.2 µM (active); in [2] it was 25 µM (active); in [3] it was 3.48 µM (active).
Turning to `COc1ccc(OC(F)(F)F)cc1CN[C@H]1CCCN[C@H]1c1ccccc1`, the half-maximal activity concentration (AC50) is 11.6 µM (active) in test [4]; 8.68 µM (active) in test [5]; 7.82 µM (active) in test [6]; 25 µM (active) in test [7]; 9.71 µM (active) in test [9]; 13.4 µM (active) in test [10]. Besides, the call in test [8] was inactive.
Turning to `S=c1[nH]c2ccccc2s1`, the concentration at half-maximal activity (AC50) in [1] was 9.72 µM (active); in test [11], 10.6 µM (active); in test [4] it was 8.91 µM (active).
Turning to `COc1ccc(C(=O)Nc2nc3ccccc3c(NCc3ccccc3)c2C#N)cc1`, the AC50 in test [1] is 13.7 µM (active).
`C=CCCCCCCCCCCCC`: in [12], the call was inactive.
On to `CC(C)(C)c1ccccc1`, for which, in test [13], the call was inactive.
Regarding `CCCCC(CC)COC(=O)CCCCCCCC(=O)OCC(CC)CCCC` (stereo unspecified), the outcome in test [14] was inactive.
Turning to `O=C(O)CN(CC(=O)O)CC(=O)O`, the outcome in test [15] was inactive.
On the same count and under the same terms, as for `Cc1cc(SC2=C(O)C[C@@](CCc3ccc(N)cc3)(C(C)C)OC2=O)c(C(C)(C)C)cc1CO`, the entry is “inactive”.
As to `O=C1OC(c2ccc(O)cc2)(c2ccc(O)cc2)c2ccccc21`, the half-maximal activity concentration (AC50) in test [12] was 1.03 µM (active).
As for `Nc1nc(Cl)nc2c1ncn2[C@H]1C[C@H](O)[C@@H](CO)O1`, the half-maximal activity concentration (AC50) is 10.6 µM (active) in [15], 8.99 µM (active) in test [12] and 13.1 µM (active) in test [16].
As for `CC(C)(O)c1ccc(CNC(=O)c2cccnc2Oc2ccc(F)cc2)cc1`, the AC50 in test [3] was 4.68 µM (active). Besides, the molecule was called inactive in test [17].
In the case of `CCCCCCC(CCCCCCCCCCC(=O)OCC(COC(C)=O)OC(C)=O)OC(C)=O` (stereo unspecified), the outcome in [14] was inactive.
`CN(C)CCCN1c2ccccc2Sc2ccc(Cl)cc21`: in test [6], the molecule was called inactive. The AC50 in [7] was 1.66 µM (active); in test [8] it was 1.35 µM (active); in [10], 1.43 µM (active); in test [14], 25 µM (active).
For the molecule `O=C(N[C@@H](c1ccccc1)[C@@H]1CCCCN1)c1cccc(C(F)(F)F)c1Cl`, the AC50 in test [5] is 25 µM (active); in [17], 25 µM (active); in test [13], 8.16 µM (active). Further, in [7], the result was inactive.
As for `NC=O`, the molecule was classed as inactive in test [3].
As for `CO[C@@H]1COCC[C@@H]1N[C@@H]1CC[C@@](C(=O)N2CCc3ncc(C(F)(F)F)cc3C2)(C(C)C)C1`, the molecule was classed as inactive in test [6].
Regarding `CN(C)C(=O)NC1(c2ccccc2)CCN(CC[C@@]2(c3ccc(F)c(F)c3)CN(C(=O)c3ccccc3)CCO2)CC1`, the results for the AC50 in test [5], in test [17] and in test [16] were 6.51 µM (active), 13.1 µM (active) and 23.5 µM (active), respectively. For the same molecule, the outcome in test [15] and in test [7] was inactive.
Regarding `Cc1cc(Cc2ccc(N)c(C)c2)ccc1N`, the result in test [8] and in test [16] was inactive.
For the molecule `C=CCc1ccc(OC)c(OC)c1`, the result in [17] was inactive.
For the molecule `CCCC[C@H]1CN(CC2CCOCC2)C(=O)OC12CCN(C1(C)CCN(C(=O)c3c(C)ncnc3C)CC1)CC2`, the half-maximal activity concentration (AC50) in test [7] is 3.04 µM (active).
`O=Cc1ccccc1C=O`: the molecule was called inactive in test [3].
Consider `CCCCc1nc2cccnc2n1Cc1ccc(-c2ccccc2-c2nnn[nH]2)cc1`, for which the call in test [2] was inactive. Besides, the half-maximal activity concentration (AC50) in test [3] is 10.9 µM (active).
On to `CC(=O)O[C@]1(C(C)=O)CC[C@H]2[C@@H]3C=C(Cl)C4=CC(=O)[C@@H]5C[C@@H]5[C@]4(C)[C@H]3CC[C@@]21C`, for which, in [8], the molecule was called inactive.
For `CC(N)=O`, the molecule was called inactive in test [17].
`CC(C)c1cccc(C(C)C)c1`: the molecule was classed as inactive in [14].
Regarding `CC1(C)C(=O)NC(=O)N1CO`, the molecule was classed as inactive in test [9].
Turning to `CC(=O)O`, the outcome in [17] was inactive.
As for `CCCCCCCCCCCCCCOS(=O)(=O)O`, the concentration at half-maximal activity (AC50) in test [18] is 9.7 µM (active); in [7] it was 25 µM (active); in test [8] it was 20.3 µM (active); in test [9], 39.1 µM (active); in test [13] it was 16.5 µM (active); in test [14], 5.22 µM (active).
`Cc1ccc(-c2cc(C(F)(F)F)nn2-c2ccc(S(N)(=O)=O)cc2)cc1`: the AC50 in test [14] was 4.96 µM (active).
